Data on 91 compounds can be found in PubChem BioAssay AID1224865 (Sanford-Burnham Center for Chemical Genomics, 2016).

About 1,100 (0.31%) of roughly 360,000 compounds were called active. For the sample, actives were picked, then their nearest neighbours and some compounds at random. A number with no mark means an inactive call. Cut-off read from the data, not from the text of the source: active = activity change above about 30% (passing the limit was not always enough); inactive = the rest.

The assay deals with Hepatocyte nuclear factor 4-alpha (Homo sapiens) (UniProt P41235). Put plainly: change in binding of human HNF4A to DNA, primary screen, biochemical, fluorescence polarization, FITC-DNA (AID 1224865). Conditions: 1 h, at 10 µM, active compounds read high. For orientation: Fluorescence polarisation rises when a labelled molecule tumbles more slowly, as on binding a larger partner.
Chain of Hepatocyte nuclear factor 4-alpha (Homo sapiens) (P41235 whole entry, looked up): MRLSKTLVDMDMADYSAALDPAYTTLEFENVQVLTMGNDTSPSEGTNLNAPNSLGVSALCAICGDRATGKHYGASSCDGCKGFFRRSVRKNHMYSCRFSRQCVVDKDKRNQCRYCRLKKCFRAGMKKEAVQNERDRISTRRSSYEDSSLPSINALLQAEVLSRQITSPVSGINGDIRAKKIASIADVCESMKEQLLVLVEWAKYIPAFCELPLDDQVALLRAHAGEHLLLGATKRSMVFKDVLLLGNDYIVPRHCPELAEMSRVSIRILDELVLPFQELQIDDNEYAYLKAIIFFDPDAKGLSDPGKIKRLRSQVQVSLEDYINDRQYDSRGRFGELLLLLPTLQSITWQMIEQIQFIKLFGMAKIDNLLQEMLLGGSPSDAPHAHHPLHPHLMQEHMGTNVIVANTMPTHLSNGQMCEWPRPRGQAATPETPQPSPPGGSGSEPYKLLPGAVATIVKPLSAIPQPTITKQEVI
With `O=C(Cn1[nH]c(=O)c2ccccc2c1=O)Nc1cccc(-c2nnc3n2CCCCC3)c1`, the activity change is 1.84%.
The result for `N#Cc1ccccc1NC(=O)COc1c(Br)cc(Br)c2cccnc12` reads -0.16%; that for `O=C1/C(=C/c2coc3ccc(O)cc3c2=O)SC(=S)N1c1ccccc1`, 55.6% (active); that for `Cc1ccc(S(=O)(=O)N2CC(O)C[C@H]2C(=O)OCC(=O)Nc2ccc(N3CCOCC3)cc2)cc1C` (stereo partly specified), -2.65%.
Regarding `CC(=O)c1c(C)[nH]c(C(=O)OCC(=O)NCCC(C)C)c1C`, the activity change is -3.31%.
For `O=C(c1ccc[nH]c1=S)N1CCN(S(=O)(=O)c2ccc(Br)cc2Cl)CC1` the value was 0.57%; for `N#Cc1ccc(C(=O)Nc2cccc3cccnc23)c(F)c1`, 43.6% (active); for `CN1C(=O)C(CC(N)=O)N(NC(=O)c2ccc(Cl)cc2)C1=S` (stereo unspecified), -1.5%.
As to `Cc1ccc(CSCC(=O)N(C)CC(=O)Nc2cccc(F)c2)cc1`, the activity change was -2.3%.
Consider `COC(=O)[C@]1(C)N[C@H](c2ccc(-c3ccc(Cl)c(Cl)c3)cc2)[C@@H]2C(=O)N(C)C(=O)[C@@H]21`, for which the activity change was -0.96%.
The result for `O=C(Nc1ccccc1)c1ccccc1Br` reads -2.18%; that for `CN1/C(=c2/s/c(=C3/C(=O)N(c4ccccc4)NC3=Nc3ccccc3)n(C)c2=O)C(C)(C)c2ccccc21`, 66.2% (active); that for `Cc1c(C(=O)NCCN2C(=O)S/C(=C\c3cccs3)C2=O)cccc1[N+](=O)[O-]`, -0.17%.
For `CCc1ccc2oc(=O)cc(CN3CCCCC3C)c2c1` (stereo unspecified) the value was 39.9% (active).
`O=[N+]([O-])c1ccc(COc2ccccc2CN2CCOCC2)cc1`: the activity change is 4.14%.
For `CCCCSCCCNC(=O)C1CCC(CNS(=O)(=O)c2ccc(NC(C)=O)cc2)CC1` (stereo unspecified), the activity change is 2.47%.
The result for `CC1C(=O)N2CCCc3cc(S(=O)(=O)NCc4ccc(F)cc4)cc1c32` (stereo unspecified) reads -0.59%; that for `O=C(Nc1ccc(Br)cc1)c1cc(S(=O)(=O)Nc2ccccn2)ccc1Cl`, 0.97%; that for `CSc1sc(C)cc1C1C(C#N)=C(N)N(c2cccnc2)C2=C1C(=O)CCC2` (stereo unspecified), -3.92%.
As for `COc1cc(=O)[nH]c(=O)n1C(=O)Cc1ccccc1`, the activity change is 2.22%.
In the case of `Cc1cccc(NC(=O)c2ccc(S(=O)(=O)N(C)CC3CCCO3)cc2)c1C` (stereo unspecified), the activity change was -0.21%.
For `CN(C)c1ccc(/C=C2\NC(=S)N(Cc3ccccc3)C2=O)cc1` the value was 128%; for `CCOC(=O)C1CCN(C(=O)C2CCN(S(=O)(=O)N3CCCC3)CC2)CC1`, -3.6%.
Turning to `O=C(Nc1cc(Cl)ccc1N1CCOCC1)c1ccc(N2CCCC2=O)cc1`, the activity change is -2.01%.
`CC(C)CC(=O)Nc1ccc(Cc2ccncc2)cc1`: the activity change is 1.88%.
The result for `COC(=O)CSc1ccc2nnc(CCNS(=O)(=O)c3ccc(C)cc3)n2n1` reads -1.91%; that for `O=C(COC(=O)/C=C/c1ccc(S(=O)(=O)N2CCCCCC2)cc1)NCc1ccccc1Cl`, -2.22%.
The result for `Clc1cccc(Cc2c(-c3cccc(Cl)c3)nc3ccc(Cl)cn23)c1` reads 8.89%; that for `C/C(=N/Nc1nc(-c2ccccc2)c(CC(=O)O)s1)c1ccccc1`, 48.6% (active); that for `Cc1nc2ccccc2n1CC(O)c1ccccc1` (stereo unspecified), -4.17%.
The result for `CCN(CC(=O)NCc1cccs1)C(=O)/C=C/c1ccc(C)cc1` reads 0.98%.
In the case of `Cc1nn(Cc2ccc(C(=O)N3N=C(C(F)F)CC3(O)C(F)F)cc2)c(C)c1[N+](=O)[O-]` (stereo unspecified), the activity change is 1.52%.
The result for `COc1cccc(OC)c1C(=O)Nc1ccc(Cc2ccncc2)cc1` reads 41.2% (active).
For the compound `O=C(O)c1ccc(NN=CC2=C(N3CCOCC3)/C(=C/c3ccccc3)CC2)cc1`, the activity change was 41.5% (active).
As for `CCc1nnc(NC(=O)c2ccco2)s1`, the activity change is 0.04%.
On to `Cc1cc(C)n2nc(C(=O)Nc3cccc(S(=O)(=O)N4CCOCC4)c3)nc2n1`, for which the activity change was -1.39%.
Take `Oc1ccc(/C=N/N(Cc2ccccc2)c2ccccc2)cc1`: the activity change is -0.08%.
Turning to `C#CCOCCOCCOCCNc1nc(N2CCN(C(=O)C([C@@H](C)O)n3cc([C@@H](N)CCCCN)nn3)CC2)nc(N2CCN(C(=O)[C@H](CCCCN)n3cc(CN)nn3)CC2)n1` (stereo partly specified), the activity change is 59.9% (active).
For `COc1ccc(CN2CCCCC2C)cc1OC` (stereo unspecified) the value was -0.13%.
With `COc1cc(N=Cc2c(O)c3ccccc3oc2=O)c(OC)cc1Cl`, the activity change was 98.2% (active).
Consider `CCOc1[nH]n(-c2ccc(Cl)cc2)c(=O)c1C=Nc1ccc(O)cc1`, for which the activity change was -5.55%.
For the compound `CCOC(=O)/C(C#N)=C/c1ccc(N2CCCCC2)cc1`, the activity change was 42.2% (active).
Regarding `CCc1ccc(NC(=O)CC2C(=O)NCCN2C(=S)Nc2ccccc2)cc1` (stereo unspecified), the activity change was 1.59%.
As for `NC(=O)Cn1nc([N+](=O)[O-])nc1Oc1ccc(Br)cc1`, the activity change is 3.81%.
For `CN(C)c1ccc(-n2cccc2/C=C2/SC(=Nc3ccc(F)cc3)NC2=O)cc1` the value was 35.7% (active); for `COc1ccc(-c2cc(C(F)(F)F)nc(S(C)(=O)=O)n2)cc1OC`, -0.66%.
With `O=C(COC(=O)/C=C/c1cccc(Cl)c1)NCCc1ccccc1`, the activity change is 1.96%.
In the case of `COc1ccc(Cn2cccc(NC(=O)Nc3ccc(C#N)cc3)c2=O)cc1`, the activity change is -3.37%.
Consider `O=[N+]([O-])c1ccc(N=NNc2ccc([N+](=O)[O-])cc2)cc1`, for which the activity change is 54.8% (active).
The result for `CC(C)c1ccc(-c2nn[nH]n2)cc1` reads -1.88%.
The result for `O=C(O)C1CCC(CNS(=O)(=O)c2ccc(Br)cc2)CC1` (stereo unspecified) reads 1.62%; that for `COc1ccccc1N1CCN(C(=O)C(=O)N/N=C/c2ccccc2F)CC1`, -1.71%; that for `Cc1ccc2[nH]c(=O)c(CN(CCCN(C)C)C(=O)Nc3cccc(Cl)c3)cc2c1`, 4.9%.
For the compound `O=C(COC(=O)Cc1ccccc1F)NNC(=O)c1ccc(Cl)cc1`, the activity change was -2.29%.
In the case of `Cc1cccc(NS(=O)(=O)c2ccc([N+](=O)[O-])cc2)n1`, the activity change was 0.15%.
With `CCOc1ccc(C(=O)Nc2cccc(-c3ccc4nncn4n3)c2)cc1`, the activity change was -0.86%.
For `CCN(CC)C(=O)CSC(Nc1cccc(F)c1)=C(C#N)C#N`, the activity change is 44.9% (active).
For `O=C1COc2ccc(S(=O)(=O)NCCc3ccc(Cl)cc3)cc2N1` the value was 1.98%.
As to `COc1ccc(C(C)=O)cc1COC(=O)Cn1cnc2ccccc2c1=O`, the activity change is 3.19%.
On to `CCCCCCCNc1nc(Cl)nc(NCCO)n1`, for which the activity change was 1.28%.
Turning to `FC(F)Oc1ccc(NC(=S)NCc2ccco2)cc1Cl`, the activity change was 8.22%.
For `CC(NC(=O)C(C)(C)C)C(c1cccs1)N1CCN(Cc2ccccc2)CC1` (stereo unspecified), the activity change is -1.5%.
The result for `O=C(Nc1cccc(-c2nc3ccccc3[nH]2)c1)c1ccc(C(=O)Nc2cccc(-c3nc4ccccc4[nH]3)c2)cc1` reads 81.8% (active); that for `COC(=O)C1=C(C(=O)OC)C2(OC1c1ccc(Br)cc1)C(=O)c1ccccc1C2=O` (stereo unspecified), 0.81%; that for `Cc1ccc(CC2S/C(=C(/C#N)C(=O)N3CCOCC3)N(c3ccccc3)C2=O)cc1` (stereo unspecified), 0.2%.
The result for `COc1ccccc1CNC(=O)c1ccc(N(C)S(=O)(=O)c2ccc(C)cc2)cc1` reads 0.49%; that for `CCc1nnc(NC(=O)CSc2nc(SC)ns2)s1`, 0.21%; that for `COC(=O)c1ccc(C(=O)OC)c(NC(=S)N2CCN(c3ccc(F)cc3)CC2)c1`, -1.17%.
The result for `CC1CCN(c2ccc3c(c2)S(=O)(=O)c2cc(C(=O)O)ccc2C3=O)CC1` reads 14.3%; that for `COc1cc(/C=C(\C#N)c2nc3ccccc3[nH]2)ccc1O`, 50.5% (active).
Consider `COc1cc(C)c(CN2CCN(C(=O)CCC(=O)c3ccc(C)s3)CC2)cc1OC`, for which the activity change is -0.43%.
The result for `COc1cccc(/C=N/NC(=O)c2[nH]nc3c2CCc2ccccc2-3)c1O` reads 49.2% (active).
Turning to `Cc1c(C=O)n(C)n(-c2ccccc2)c1=O`, the activity change was 1.77%.
For `CC(=O)Nc1ccc(S(=O)(=O)N2CCC(C(=O)NC3CC3)CC2)cc1` the value was -2.11%; for `Cc1cccn2c(=O)c(/C=C3\SC(=S)N(CC(C)C)C3=O)c(NCCCOC(C)C)nc12`, 82.9% (active); for `O=c1cc(CN2CCCCCCC2)c2c(ccc3ccccc32)o1`, -1.79%.
The result for `C#CCOCCOCCOCCNc1nc(N2CCN(C(=O)C(Cc3ccc(O)cc3)n3cc(C(N)CC(C)C)nn3)CC2)nc(N2CCN(C(=O)C(Cc3ccc(O)cc3)n3cc(C(N)C(C)CC)nn3)CC2)n1` (stereo unspecified) reads 2.78%.
Turning to `COC(=O)c1cccc(N(CC(=O)NCC2CCCO2)C(=O)CCC(=O)Nc2cc(C)on2)c1` (stereo unspecified), the activity change was 2.32%.
For `COc1ccccc1CCNC(=O)CN1C(=O)NC2(CCCC2)C1=O` the value was 1.6%; for `O=C(COC(=O)CSc1ccccc1)Nc1ccc(F)cc1F`, -1.87%; for `Cc1oc2nc(SCC(=O)Nc3ccc(S(N)(=O)=O)cc3)nc(NC(=O)c3ccccc3)c2c1C`, -0.08%.
The result for `O=C(CCc1nnc2ccc(NCCCN3CCCC3=O)nn12)NCc1ccccc1Cl` reads 1.08%.
For `Cc1ccc(CSCC2Nc3ccc(C(=O)N4CCN(c5ccc(F)cc5)CC4)cc3NC2=O)cc1` (stereo unspecified) the value was 37.8% (active); for `COc1ccc(C2COC(=O)C2=N)c(NC(=O)c2ccccc2)c1` (stereo unspecified), -5.12%.
Regarding `CC(O)c1nc2ccccc2n1Cc1ccc([N+](=O)[O-])cc1` (stereo unspecified), the activity change is -3.67%.
For `Cc1noc(C)c1S(=O)(=O)Nc1ccc(C(=O)N2CCN(c3ccc(F)cc3)CC2)cc1`, the activity change is 1.2%.
Turning to `Cc1ccc2nc(-c3cccnc3)c(NC3CCCC3)n2c1`, the activity change was 6.3%.
For `CC(=O)c1cc(NC(=O)c2ccccc2)c(=O)oc1/C=C/N(C)C`, the activity change was 102% (active).
`COC(=O)c1c(NC(=O)CN2CCN(S(=O)(=O)c3ccccc3[N+](=O)[O-])CC2)sc2c1CCC(C)C2` (stereo unspecified): the activity change was 0.7%.
For `Cc1nc(SCC(=O)Nc2cc(C)on2)c2c(C)c(C)sc2n1` the value was 49.9% (active); for `CN1OC[C@@H]2CN(C(=O)c3cccnc3)[C@H](c3ccc(N4CCCCC4)cc3)C[C@@H]21`, 10.4%.
